High-throughput results deposited in PubChem BioAssay by The Scripps Research Institute Molecular Screening Center.
GPR151 activ = human GPR151 activation; Q8TDV0; PathHunter beta-arrestin GPR151 cells, luminescence; activation, % at 11.2 µM; 1% of 650,000 active; in the data active = activation above about 4.9%;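 also: 0% = median of compound wells and 100% = cells with positive control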
FBW7 act = human FBW7 E3 ligase activation, primary screen; AlphaScreen FBW7–phospho-cyclin E peptide binding, activator screen; normalized activity (activation), % at 26.1 µM; 0.13% of 650,000 active; in the data active = normalized activity above about 1.9%;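 also: purified mutant Fbw7 with reduced substrate affinity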
Target sequence (Q969H0 whole entry, looked up): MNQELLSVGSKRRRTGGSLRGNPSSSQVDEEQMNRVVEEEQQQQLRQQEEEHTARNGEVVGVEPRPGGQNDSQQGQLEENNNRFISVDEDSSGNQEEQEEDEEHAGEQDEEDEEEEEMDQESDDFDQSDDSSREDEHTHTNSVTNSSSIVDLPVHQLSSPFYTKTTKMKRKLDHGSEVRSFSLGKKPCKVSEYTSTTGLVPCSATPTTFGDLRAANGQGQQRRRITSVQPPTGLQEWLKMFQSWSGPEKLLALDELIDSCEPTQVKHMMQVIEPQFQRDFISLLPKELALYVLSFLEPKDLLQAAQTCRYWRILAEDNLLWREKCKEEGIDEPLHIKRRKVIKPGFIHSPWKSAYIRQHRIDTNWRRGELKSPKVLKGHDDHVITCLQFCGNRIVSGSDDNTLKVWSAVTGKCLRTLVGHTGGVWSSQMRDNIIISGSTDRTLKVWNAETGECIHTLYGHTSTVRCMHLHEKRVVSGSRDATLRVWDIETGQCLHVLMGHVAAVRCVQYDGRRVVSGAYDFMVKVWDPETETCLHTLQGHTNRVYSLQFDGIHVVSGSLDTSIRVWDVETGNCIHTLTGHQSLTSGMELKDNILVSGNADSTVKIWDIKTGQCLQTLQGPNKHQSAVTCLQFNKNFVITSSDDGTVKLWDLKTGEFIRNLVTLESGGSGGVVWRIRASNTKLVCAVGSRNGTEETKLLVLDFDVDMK
TEAD-YAP inh = TEAD-YAP interaction inhibition. HEK-TIYL cells, TEAD-Gal4/YAP UAS-luciferase luminescence. inhibition, % at 9.12 µM. 1.4% of 640,000 active. AID 1259422; in the data active = inhibition above about 32%;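 also: 0% = median of test compound wells and 100% = reference inhibitor wells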
MITF inh = inhibitors of human MITF; 0.91% of 650,000 active; AID 1259374; AlphaScreen MITF homodimerization, bead proximity signal; inhibition, % at 2.6 µM; O75030; in the data active = inhibition above about 50%;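 also: 0% = vehicle wells with protein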
* hit, by the source's call; ! = a repeat was not active. In the library only some 3.5% were active in any assay of this set; here they are far more common.

SMILES	GPR151 activ	FBW7 act	TEAD-YAP inh	MITF inh
CN(Cc1ccccc1)C1(O)C(=O)Nc2ccc(Cl)cc21 (stereo not drawn)	2	0	2	7
O=C1NC(=O)N(c2ccc(Br)cc2)C(=O)/C1=C/c1ccc(Cl)s1	-2	0	6	15
CCC[n+]1c(/C=C2\Sc3ccccc3N2CC)ccc2ccccc21	4	0	88*	7
Cc1ccc(S(=O)(=O)NC(=O)c2cccc(Br)c2)cc1	2	0	-3	-4
Cc1nc(NCCNC(=O)COc2ccccc2)c2c3c(sc2n1)CCCC3	0	0	45*	2
CCOc1ccc(C(=O)N2CCN(c3cc(-n4ccnc4C)ncn3)CC2)cc1OCC	3	0	-2	1
Cc1c(C(=O)NC2=NCCS2)oc2ccccc12	-6	0	38*	-25
O=C1CCCN1CCn1cnc2c(NCCN3CCOCC3)nc(-c3ccc(N4CCOCC4)nc3)nc21	0	0	-14	1
COc1cc(Nc2nccn3c(-c4ccsc4)cnc23)cc(OC)c1OC	1	1	55*	16
N#CC1=C(N)OC2=C(C(=O)CCC2)C1c1cn[nH]c1-c1ccc(F)cc1 (stereo not drawn)	0	0	3	6
CCCCCOc1ccc(CSCCN)cc1	0	0	65*	-7
C#CC(O)(c1ccc(OC)cc1)c1ccc(OC)c2ccccc12 (stereo not drawn)	0	0	56*	0
Cc1ccc(CC(=O)NCC(C)C)cc1	0	0	-3	4
COc1cccc(/C(C)=N/NC(=O)c2cc(-c3cccnc3)nc3ccccc23)c1	-1	0	10	7
COc1ccc(S(=O)(=O)N2CCSC2c2cc(OC)c(OC)cc2OC)cc1 (stereo not drawn)	0	0	43*	-3
CCC(C)C(=O)Nc1nnc(SCC(=O)NC2CCCC2)s1 (stereo not drawn)	0	0	5	13
O=C(CCC1CCCC1)N1CCN(C(=O)c2cccc(F)c2)CC1	-1	0	-10	-12
Cc1ccc(/C=N/Nc2ncnc3nc[nH]c23)cc1	-2	0	29	9
O=C(Nc1noc2ccccc12)c1ccccc1	-8	0	51*	-10
O=C(c1n[nH]c2c1CCCC2)n1ccnc1	1	0	54*	10
COc1cc(/C=N/O)ccc1OCc1ccc(F)cc1	-3	0	-41	-11
CCOC(=O)C1C(c2cccc(Cl)c2)NC(=O)NC1(O)C(F)(F)F (stereo not drawn)	0	0	1	8
CCC(=O)N1CCCc2ccc(NS(=O)(=O)c3ccc(OC)c(F)c3)cc21	2	0	58*	10
Cc1ccc(NC(=O)CCN2C(=O)c3ccccc3C2=O)c(C)c1	2	0	7	19
Clc1ccc(-n2ncc3c(N4CCOCC4)ncnc32)cc1	0	0	80*	-9
SMILES	GPR151 activ	FBW7 act	TEAD-YAP inh	MITF inh
O=C(NC1CCN(Cc2ccccc2)CC1)c1csc(-c2ccccc2)n1	-2	0	10	7
COc1ccccc1-c1ccc(=O)n(CC(=O)Nc2ccc(C(=O)N3CCCC3)cc2)n1	-1	4.1*	-3	4
NC(=O)c1ccccc1Nc1nccc(-c2ccccc2)n1	-2	0	40*	12
Oc1cccc(-c2nc3ccccc3[nH]2)c1	-6	0	47*	-2
O=C(O)C/C(=C\c1ccc2c(c1)OCCO2)c1nc2ccccc2s1	2	0	0	-6
C[n+]1c2cc(N)ccc2cc2ccc(N)cc21	0	0	-1	52*!
CCCNc1nc(Nc2nccc3ccccc23)nc2c1ncn2-c1ccsc1	0	0	65*	9
COc1ccc(C2C(C(=O)N3CCN(c4ccccc4)CC3)c3ccccc3C(=O)N2Cc2ccc(F)cc2)cc1 (stereo not drawn)	0	0	10	10
O=C1OC2(CCCC2)OC(=O)C1=Cc1ccc(-c2ccc([N+](=O)[O-])cc2)o1	-1	0	-1	17
CC1=NN(c2cccc3ccccc23)C(=O)C1	-1	-2	8	10
Clc1ccc(C2CSc3c4ncnc-4ncn32)cc1 (stereo not drawn)	-2	0	3	11
Cc1ccc(F)cc1Nc1ncnc(N)c1[N+](=O)[O-]	-1	2.1*	-1	17
Cc1ccccc1/C=N/Nc1ccc(S(N)(=O)=O)cc1[N+](=O)[O-]	1	2.0*	-13	14
COc1ccc(/C(C)=N/Nc2nncc3ccccc23)cc1	-1	0	33*	-6
Cc1ccc(NC(=O)Cn2cnc3c(cnn3-c3cccc(C)c3C)c2=O)cc1Cl	-1	0	6	-6
Fc1ccc(-c2cc(N3CCCCC3)nc(-c3cccnc3)n2)cc1	0	0	5	-2
COc1ccc(/C=C2\SC(=O)NC2=Nc2ccccc2)c(OC)c1	2	0	47*	13
COC(=O)c1ccc(COC(=O)CNC(=O)c2ccccc2)cc1	1	0	6	10
N#CC1=C(N)N(c2sc3c(c2C#N)CCCCC3)C2=C(C(=O)CCC2)C1c1cccs1 (stereo not drawn)	2	0	53*	-5
CCOc1ccc(-c2cnc3ccccc3n2)cc1	-5	0	75*	8
CCc1ccc(NC(=O)CSC2=C(C#N)C(c3ccc(C)o3)C3=C(CCCC3=O)N2)cc1 (stereo not drawn)	0	1	20	2
O=C(Nc1cc(C(F)(F)F)cc(Cl)n1)C1COc2ccccc2O1 (stereo not drawn)	-1	1.9*	9	13
COc1cc(OC)c(/C=N/NC(=O)c2cccnc2)cc1Br	1	0	-1	-2
C[n+]1c2cc(N)ccc2cc2ccc(N)cc21 (tested in a mixture with another compound)	-3	0	-14	57*
COc1ccc(/C=C/C(=O)Nc2ncc(Cc3ccccc3)s2)cc1	0	0	-2	4
SMILES	GPR151 activ	FBW7 act	TEAD-YAP inh	MITF inh
Cc1ccc(C(=O)Nc2c(C(=O)N3CC(C)OC(C)C3)cnn2-c2ccccc2)cc1 (stereo not drawn)	-1	0	-4	3
COc1ccccc1N1CCN(Cc2ccc(OC)c(OC)c2OC)CC1	0	0	4	28
COc1ccc(-c2cc(C(=O)NN)[nH]n2)cc1	-1	0	62*	0
FC(F)(F)C1=Nc2cccc3cccc(c23)N1	0	0	6	114*
O=C(COc1ccc(Br)cc1Cl)Nc1ncn[nH]1	-1	0	46*	-6
O=C(CCN1C(=O)c2ccccc2C1=O)Oc1ccc2c3c(c(=O)oc2c1)CCC3	1	0	5	7
O=C(N/N=C/c1cc(Cl)ccc1O)c1cncc(Br)c1	0	0	7	63*
O=C1Nc2ccccc2/C1=N/n1c(-c2ccccc2)nc2ccccc2c1=O	0	0	32*	-3
CCc1ccccc1NC(=O)CCC(=O)OCC(=O)c1ccc([N+](=O)[O-])cc1	1	0	5	23
O=C1NN(c2ccccc2)C(=O)/C1=C/c1cccc(OCCOc2ccc([N+](=O)[O-])cc2)c1	0	0	-49	12
Cc1cc(OCC(=O)N=Nc2c(O)[nH]c(=O)[nH]c2=O)cc(C)c1Cl	1	0	-7	4
